Results: PubChem BioAssay (NCI)
The panel holds about 79,000 compounds, 15% with a hit somewhere; the sample as a whole holds those more often. Calls of active or inactive are those of the source. Rule as the data show it: active = growth inhibition above about 70%; inactive = the rest.

Legend:
[1] = NCI Yeast Anticancer Drug Screen. Data for the rad50 strain (AID 155);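 also: 0% = growth of vehicle-only cultures of the same strain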; conditions: S. cerevisiae rad50 strain growth inhibition; at 50.0 µM; hits give high values
In short: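 Genetically altered yeast (DNA repair pathway); compound treatment; growth inhibition vs vehicle ctrl.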

[2] = NCI Yeast Anticancer Drug Screen. Data for the mec2-1 strain (AID 157); conditions: S. cerevisiae mec2-1 strain, at 50.0 µM, hits give high values
In short: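 Cells of the genetically defined mec2-1 yeast strain are incubated with test compound. Inhibition of growth is calculated against vehicle-treated controls.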

[3] = NCI Yeast Anticancer Drug Screen. Data for the sgs1 mgt1 strain (AID 161);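 also: 0% = growth of cultures given vehicle only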; conditions: S. cerevisiae sgs1 mgt1 strain, at 50.0 µM, hits give high values
In short: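 Test agents were incubated with a DNA-repair-mutant yeast strain. Growth was then read and compared against vehicle-treated controls.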

[4] = NCI Yeast Anticancer Drug Screen. Data for the cln2 rad14 strain (AID 165);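 also: 0% = growth equal to vehicle treated cultures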; conditions: S. cerevisiae cln2 rad14 strain, at 50.0 µM, hits give high values
In short: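 The screen exposed genetically defined yeast (cln2 rad14) to test compounds and scored growth inhibition relative to vehicle-treated controls.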

[5] = NCI Yeast Anticancer Drug Screen. Data for the bub3 strain (AID 167); conditions: S. cerevisiae bub3 mutant strain, at 50.0 µM, hits give high values
In short: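 Yeast carrying a defined mutation is treated with each compound, and growth is compared with that of vehicle-exposed cells to give inhibition.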

[6] = NCI Yeast Anticancer Drug Screen. Data for the mlh1 rad18 strain (AID 175); conditions: S. cerevisiae mlh1 rad18 strain growth inhibition; at 50.0 µM; hits give high values
In short: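 Compound-treated yeast growth, normalised to vehicle controls. Strain bears defined DNA repair mutations.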

Measured: growth inhibition

COc1ccc2c(c1)C1Oc3ccccc3CC1(O)CO2 (stereo unspecified)
inactive: [1] 14.4% | [2] 6.75% | [3] 21.3% | [4] 26.5% | [5] -6.3% | [6] 51.5%

Cn1c(N)c(-n2[nH]c(=O)n(-c3ccccc3)c2=O)c(=O)n(C)c1=O
inactive: [1] -20.6% | [2] 15.3% | [3] -3.25% | [4] -14.8% | [5] 14.6% | [6] 18.1%

CCCSc1ncnc2c1ncn2COC(=O)NC
inactive: [1] 15.1% | [2] -11.4% | [3] 5.2% | [4] 5.15% | [5] 11.3% | [6] -2.8%

COc1cc(/C=C/C(=O)OCC23CC[C@@]4(C(=O)O)CCC(C)[C@H](C)C4C2=CCC2[C@@]4(C)CC[C@H](O)C(C)(C)C4CC[C@]23C)ccc1O (stereo partly specified)
inactive: [1] 20.2% | [2] 9.95% | [3] 26.6% | [4] 4.85% | [5] -1.6% | [6] 6.9%

Nc1c(N=Nc2ccc(S(=O)(=O)Nc3cnccn3)cc2)cc(S(=O)(=O)O)c2ccccc12
inactive: [1] 10.6% | [2] -2.45% | [3] 8.3% | [4] 5.9% | [5] 9.8% | [6] 26.6%

O=C(O)c1ccc(/C=N/NC(=S)Nc2cccc3cccnc23)cc1
inactive: [1] 22.1% | [2] 7.4% | [3] 6.6% | [4] 16.4% | [5] 10.2% | [6] -17.1%

OC1CCC2CCCCC2C1 (stereo unspecified)
inactive: [1] -7.3% | [2] -16.9% | [3] -15.4% | [4] -25.1% | [5] -1.95% | [6] 2.85%

CCCCC1=C(C)CCC1=O
inactive: [1] 17.9% | [2] 8.9% | [3] 8.7% | [4] 6.55% | [5] 2.85% | [6] 4.85%

CCCC1([N+](=O)[O-])CCC(C)(O)C(/C(C)=N\O)C1 (stereo unspecified)
inactive: [1] 7.05% | [2] -9.5% | [3] 25.5% | [4] -0.15% | [5] 26.1% | [6] 40.2%

COc1ccc(I)cc1
inactive: [1] -1.85% | [2] -15.8% | [3] 3.65% | [4] -2.2% | [5] -3.5% | [6] 2.35%

Cc1cc2nc(/C(C#N)=C/c3cc(Cl)cc(Cl)c3O)[nH]c2cc1C
inactive: [1] 16.2% | [2] 22.4% | [3] 33% | [4] 28.1% | [5] 19.4% | [6] -3.35%

COc1cccc(/C(C#N)=C\O)c1
inactive: [1] -17.2% | [2] -36.9% | [3] -29.9% | [4] 3.2% | [5] -42.9% | [6] -8.8%

COc1ccc(CNC(=O)C2C(=O)C(=O)N(Cc3ccc(OC)c(OC)c3)C2=O)cc1OC (stereo unspecified)
inactive: [1] 20.8% | [2] -5.45% | [3] -0.9% | [4] 17.1% | [5] -1.25% | [6] 14.7%

NC(=S)NNC(=O)CCC(=O)Nc1ccccc1Cl
inactive: [1] -0.15% | [2] -2.3% | [3] -11.8% | [4] 37.2% | [5] -3.95% | [6] 6.65%

CC1(C)OC(=O)c2ccccc21
inactive: [1] 30.1% | [2] 3% | [3] -5.05% | [4] -14.8% | [5] 1.35% | [6] 2.2%

O=C(O)CCC(C(=O)O)N(Cc1ccccc1)Cc1ccccc1 (stereo unspecified)
inactive: [1] 11.4% | [2] -0.4% | [3] -1.45% | [4] 1% | [5] 7.75% | [6] 5.9%

NC(=O)CCP(=O)(CCC(N)=O)CCC(N)=O
inactive: [1] 3.8% | [2] -2.3% | [3] 1.2% | [4] 0.8% | [5] -2.95% | [6] 2.4%

CN(C)CCN1C(=O)CC[C@@]2(C)C1=CC[C@@H]1[C@@H]2CC[C@@]2(C)[C@H]1CC[C@]2(C)O
inactive: [1] -21.7% | [2] -12.8% | [3] -18.6% | [4] -11.1% | [5] -0.1% | [6] -9.15%

CCCCCCCCC(=O)c1c(OC)oc(C=O)cc1=O
inactive: [1] -0.5% | [2] -22.8% | [3] 31.8% | [4] 26.2% | [5] -19.6% | [6] 4%

CCOC(=O)C(=[N+]=[N-])C(=O)CN1C(=O)C2CC(C)=C(C)CC2C1O (stereo unspecified)
inactive: [1] -18.8% | [2] 1.15% | [3] -4.45% | [4] 1.85% | [5] -10.8% | [6] 16.9%

Cn1c(COc2ccc(/C=N\NC(=O)c3ccc(C(=O)N/N=C/c4ccc(OCc5c[n+]6ccccc6n5C)cc4)cc3)cc2)c[n+]2ccccc12
inactive: [1] -5% | [2] 3.5% | [3] -2.85% | [4] 26.7% | [5] 1.6% | [6] -36.8%

NC(=S)Nc1ccccc1-c1ccccc1
inactive: [1] 36.2% | [2] 13.8% | [3] 25% | [4] -6.9% | [5] 32.5% | [6] 33.2%

COc1ccc(CCc2ccc(Cl)cc2)cc1
inactive: [1] 6.35% | [2] 6.3% | [3] -5.9% | [4] 15.5% | [5] -17.6% | [6] -4.5%

O=S(=O)(O)C(CO)c1ccccc1 (stereo unspecified) (tested in a mixture with another compound)
inactive: [1] 5.75% | [2] 1.5% | [3] -12.9% | [4] -31.2% | [5] -28.7% | [6] 0.9%

CC(=O)Nc1ccc2ccccc2c1SC1CC(=O)N(c2ccccc2)C1=O (stereo unspecified)
inactive: [1] -24.1% | [2] -3% | [3] -26.2% | [4] -23.4% | [5] -15.8% | [6] -20.6%

O=Cc1c2c(cc3c1CC1(C3)Cc3cc4c(c(C=O)c3C1)CCCC4)CCCC2
inactive: [1] 5.25% | [2] 11.6% | [3] 4.4% | [4] 25.3% | [5] 17.3% | [6] 25.1%

COc1ccc(C(c2c(O)c3ccccc3n(C)c2=O)c2c(O)c3ccccc3n(C)c2=O)cc1
inactive: [1] -39% | [2] -19.3% | [3] -25.9% | [4] -33.5% | [5] 1.1% | [6] -35.1%

C=CCNC(=S)/N=C/c1c(O)c2ccccc2oc1=O
inactive: [1] -33.5% | [2] -29.6% | [3] -43% | [4] -33.6% | [5] -53% | [6] -46.9%

CCC(=O)N1CCN(C(=O)CC)CC1
inactive: [1] 6.4% | [2] -2.45% | [3] -5.25% | [4] -12.8% | [5] 1.95% | [6] -2.25%

CN(C)C(=O)Sc1nnc(C(C)(C)C)o1
inactive: [1] -4.35% | [2] -5.9% | [3] -7.3% | [4] -23.4% | [5] 1.7% | [6] 4.2%

N#C/C(=C/C=C/c1ccco1)C(N)=O
inactive: [1] 9.9% | [2] 1.65% | [3] 15.6% | [4] 10.6% | [5] -6.25% | [6] 13.4%

O=C(NN(C(=O)c1ccc([N+](=O)[O-])cc1)c1ccccc1)c1ccc([N+](=O)[O-])cc1
inactive: [1] 3.1% | [2] 14.2% | [3] 14.1% | [4] 21.4% | [5] 12.8% | [6] 13.2%

CCOC(=O)/C(O)=C/c1cc(=O)n(C)c2ccccc12
inactive: [1] -6.6% | [2] 10.7% | [3] -5.8% | [4] -21.8% | [5] -9.9% | [6] -17.4%

Clc1cc(Cl)cc(Nc2nc3ccccc3nc2-c2cccs2)c1
inactive: [1] -19.3% | [2] -14% | [3] 33.2% | [4] 3.35% | [5] -29.1% | [6] -10.2%

O=C(O)Cc1ccc(N2N=C(c3ccccc3)CC2=O)cc1
inactive: [1] 5.3% | [2] -5.05% | [3] -13.6% | [4] 35% | [5] 22.4% | [6] -9.3%

COC1OC(CO)C(O)C1O (stereo unspecified)
inactive: [1] -25% | [2] -18.8% | [3] 2.55% | [4] -44.4% | [5] -4.85% | [6] -9.25%
